Bioassay records as filed in PubChem BioAssay.
UGM FP inh: M. tuberculosis UGM enzyme inhibitors, primary screen, biochemical, fluorescence polarization, single point | purified UGM, fluorescence polarization probe displacement | actives 0.06% (n = 320,000) | inhibition, % at 10 µM | UDP-galactopyranose mutase (Mycobacterium tuberculosis (strain ATCC 25618 / H37Rv)), … | AID 504406, 2011; in the data active = inhibition above about 10%, passing the limit was not always enough
RecA intein inh: Mtb RecA intein splicing inhibitors, primary screen, biochemical, fluorescence, HTS; Protein RecA (Mycobacterium tuberculosis (strain ATCC 25618 / H37Rv)), P9WHJ3; actives 0.75% (n = 290,000); inhibition, % (no concentration beside the values); cell-free RecA intein splicing; in the data active = inhibition above about 30%
Target sequence (P9WHJ3 whole entry, looked up): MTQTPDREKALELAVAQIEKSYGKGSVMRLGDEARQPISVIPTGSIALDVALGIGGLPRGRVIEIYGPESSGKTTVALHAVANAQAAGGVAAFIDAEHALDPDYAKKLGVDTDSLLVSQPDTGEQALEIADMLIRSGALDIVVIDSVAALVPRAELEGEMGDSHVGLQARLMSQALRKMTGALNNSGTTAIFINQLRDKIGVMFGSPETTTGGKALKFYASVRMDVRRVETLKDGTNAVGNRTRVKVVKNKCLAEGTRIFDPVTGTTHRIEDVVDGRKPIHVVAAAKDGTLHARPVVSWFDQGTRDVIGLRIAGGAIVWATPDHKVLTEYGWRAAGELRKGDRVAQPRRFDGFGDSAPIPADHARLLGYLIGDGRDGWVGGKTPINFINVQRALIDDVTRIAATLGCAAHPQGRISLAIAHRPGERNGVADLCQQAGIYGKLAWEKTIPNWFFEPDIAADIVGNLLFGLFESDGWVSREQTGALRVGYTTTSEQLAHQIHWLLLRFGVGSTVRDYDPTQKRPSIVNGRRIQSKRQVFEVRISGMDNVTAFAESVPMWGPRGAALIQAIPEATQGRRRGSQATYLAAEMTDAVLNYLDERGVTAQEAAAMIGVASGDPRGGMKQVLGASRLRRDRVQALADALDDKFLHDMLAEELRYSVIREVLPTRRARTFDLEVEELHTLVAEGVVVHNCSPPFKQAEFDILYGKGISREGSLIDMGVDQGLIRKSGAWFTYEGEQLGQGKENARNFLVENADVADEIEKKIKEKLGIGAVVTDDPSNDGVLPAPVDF
Rv3671c protease: Rv3671c serine protease inhibitors, primary screen, biochemical, fluorescence polarization, M. tuberculosis H37Rv | P9WHR9 | inhibition, % at 5.96 µM | actives 0.048% (n = 320,000);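 also: extracellular domain of Rv3671c used as enzyme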
Mtb hypoxia inh: PubChem AID 1159583; actives 0.1% (n = 300,000); M. tuberculosis hypoxia-regulated fluorescent reporter, fluorescence; fluorescence inhibition, % (concentration not given with the values); in the data active = fluorescence inhibition mostly above about 23%, no sharp cut-off; inactive = mostly below about 17%
Mtb bLac sens: beta-lactam sensitization of Mtb H37Rv, H37Rv; inhibition, % at 25 µM; actives 0.27% (n = 330,000); M. tuberculosis H37Rv growth with meropenem, percent inhibition; call rule not given here;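 also: growth measured after seven days incubation then overnight dye step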
Rv3671c cf: Rv3671c serine protease inhibitors, retest, confirmation, biochemical, fluorescence polarization, M. tuberculosis H37Rv; shares compounds with Rv3671c protease; inhibition, % at 5.96 µM; actives 40% (n = 140)
Numbers stand for hits; - = inactive; . = no result shown; + = active, no number. Rows were chosen to be rich in hits. Some 0.77% of all compounds tested hit in one or more screens of this group. Rule as the data show it, unless noted: active = inhibition above about 38%; inactive = the rest.

SMILES | UGM FP inh | RecA intein inh | Rv3671c protease | Mtb hypoxia inh | Mtb bLac sens | Rv3671c cf
NC(=O)C1(NC(=O)C2CC3(CC(c4cccc(NC(=O)c5cc([N+](=O)[O-])cc([N+](=O)[O-])c5)c4)=NO3)CN2C(=O)c2ccccc2)CC1 (configuration not stated) | . | . | . | - | . | .
CC1=NN(c2nc(C)cc(C)n2)C(=O)C1CCC(C)C (configuration not stated) | - | - | - | - | - | .
CCn1c(CSc2nnc(-c3ccncc3)n2CCOC)nc2cc(C(=O)O)ccc21 | - | - | - | - | - | .
CCCCNc1c2c3c(cccc3n(C)c1=O)C(=O)c1ccccc1-2 | 28 | - | 43 | - | - | 57
CCN(CC)C(=O)C1c2ccccc2Oc2ccccc21 | 47 | - | 74 | . | - | -
O=C(C1=CC(c2csc3ccccc23)CC(OCCCCO)O1)N1CCN(Cc2ccccc2)CC1 (configuration not stated) | . | . | . | - | . | .
Nc1cc(C(=O)O)c(N)c2c1C(=O)c1ccccc1C2=O | - | - | 61 | - | - | 52
COC(=O)C1=C(c2cc3ccccc3o2)CC2CCC1N2C(=O)NCc1ccco1 (configuration not stated) | . | . | . | - | . | .
O=C1c2ccccc2-c2onc3ccc(NCc4ccco4)c1c23 | 12 | - | 106 | - | - | 81
CC(C)Cn1c(N)c(C(=O)COC(=O)c2ccc(O)cc2)c(=O)n(C)c1=O | - | - | 60 | - | - | -
Cn1c(=O)c(NCCO)c2c3c(cccc31)C(=O)c1ccccc1-2 | 98 | - | 122 | . | - | 132
COc1ccc2nc(Sc3c([N+](=O)[O-])nc(C)n3Cc3ccccc3)[nH]c2c1 | - | - | - | - | - | .
CC=CC=CC(=O)N1CC2(CC(c3cccc(NC(=O)CCCCC)c3)=NO2)CC1C(N)=O (configuration not stated) | . | . | . | - | . | .
COc1ccc(NC(=O)NC(CCSC)C(=O)O)cc1Cl (configuration not stated) | . | . | . | - | . | .
COC(=O)Cc1[nH]nc2c1C(c1cc(OC)c(OC)c(OC)c1)C(C#N)=C(N)O2 (configuration not stated) | - | - | 40 | - | - | -
Cn1c(=O)c(NCCc2ccccc2)c2c3c(cccc31)C(=O)c1ccccc1-2 | 44 | - | + | - | - | +
CC(=O)c1ccc(S(=O)(=O)Nc2cccc(-c3ccc4nncn4n3)c2)cc1 | - | - | 56 | - | - | -
N#CC(C#N)=C1C=C2C=C(N3CCCCC3)CCC2CC1 (configuration not stated) | - | . | 51 | - | - | -
COc1ccc(N/C=C(\C(C)=O)c2ccc(OC)c(OC)c2)cc1OC | - | - | 89 | - | - | -
CCNc1c2c3c(cccc3n(C)c1=O)C(=O)c1ccccc1-2 | 22 | - | 60 | - | - | 53
CC1CCCC(=CNc2ccc(C(=O)O)cc2)C1=O (configuration not stated) | . | . | . | - | . | .
CCCn1nc([N+](=O)[O-])c(C(C#N)c2nc3ccccc3o2)c(Cl)c1=O (configuration not stated) | - | - | - | - | - | .
Cn1c(=O)cc2c3c(c(N4CCCCC4)ccc31)C(=O)c1ccccc1-2 | - | - | 52 | - | - | -
C#CCn1cc(/C=N/Nc2nc3ccccc3[nH]2)c2ccccc21 | - | - | 62 | . | - | 64
CCNc1ccc2noc3c2c1C(=O)c1ccccc1-3 | 12 | - | 130 | - | - | 126
SMILES | UGM FP inh | RecA intein inh | Rv3671c protease | Mtb hypoxia inh | Mtb bLac sens | Rv3671c cf
CC(=O)N1C(Cc2ccccc2)C=C[C@]1(C)C(=O)NCCN1CCOCC1 (some centres not stated) | . | . | . | - | . | .
O=C(N/N=C/c1c(O)ccc2ccccc12)Nc1ccccc1 | - | - | 40 | . | - | 56
COc1cccc2c1C(=O)C[C@]1(CCCCC1C)O2 (some centres not stated) | . | . | . | - | . | .
Cc1cccc(C(=O)OCC(=O)NCc2ccc3c(c2)OCO3)c1C | - | . | - | . | - | .
N#CCC(=O)Nc1ccc(C(=O)OCC(=O)Nc2ccccc2Sc2ccccc2)cc1 | - | - | 81 | - | - | -
CCCNC(=O)N1C2CCC1C(C(=O)OC)=C(c1ccc(F)cc1OCc1ccccc1)C2 (configuration not stated) | . | . | . | - | . | .
Cn1nc(-c2ccccc2)c(N2CCCCC2)cc1=O | - | - | - | - | - | .
CC(C)(C)CN1C(=O)C(=O)NCC1Cc1ccc(O)cc1 (configuration not stated) | . | . | . | - | . | .
COc1cnc(NS(=O)(=O)c2ccc(N)cc2)nc1 | - | - | 85 | - | - | -
O=C(CSc1c(F)c(F)cc(F)c1F)Nc1ccc(C2SCCS2)cc1 | - | - | 164 | - | - | -
Cn1c(=O)c(NC2CCCCC2)c2c3c(cccc31)C(=O)c1ccccc1-2 | . | . | . | - | . | .
O=C(Cc1ccccc1)NC(c1ccccc1)P(=O)(O)CO (configuration not stated) | . | . | . | - | . | .
CCN(CC)C1=CC2=CC(=C(C#N)C#N)CCC2CC1 (configuration not stated) | - | - | - | - | - | .
COC(=O)c1ccc(C2C=C(C(=O)O)OC(OCc3ccc(CO)cc3)C2)cc1 (configuration not stated) | . | . | . | - | . | .
CCn1c(CSc2nnc(-c3cccnc3)n2-c2ccccc2C)nc2cc(C(=O)O)ccc21 | - | . | 49 | . | - | 64
O=C(NC1CCN(C(=O)c2cccc([N+](=O)[O-])c2)CC1)c1ccccc1 | - | - | 144 | - | - | -
CCCc1cc(=O)oc2cc(C)cc(OC(=O)c3ccco3)c12 | - | - | 66 | - | - | 84
O=C(O)c1cccc2c1NC(C(=O)O)C1CC(Sc3ccccc3[N+](=O)[O-])C(Cl)C21 (configuration not stated) | - | . | 50 | - | - | -
c1ccc(-c2cn(CC3CCC(C4CCC(Cn5cc(-c6ccccn6)nn5)O4)O3)nn2)nc1 (configuration not stated) | . | . | . | - | . | .
CCOC(=O)C1C2COc3cc(OC)ccc3C2N2C(=O)c3cc(F)c(F)cc3NC(=O)[C@@]12C (some centres not stated) | . | . | . | - | . | .
Cc1ccc2nc(-c3ccccc3C)oc(=O)c2c1 | - | - | 62 | - | - | 75
Cc1c(C)c2c(C)[nH]nc2oc1=O | - | - | - | - | - | .
CCN(CC)C(=S)SCC(=O)NC12CC3CC(CC(C3)C1)C2 | - | - | 151 | - | - | -
Cc1cc(C)c(-c2cc(NC(=O)COC(=O)c3ccc(NC(=O)CC#N)cc3)n(-c3ccccc3)n2)cc1C | - | - | 42 | - | - | -
CC1CN(C(C)CO)C(=O)c2cccc(NC(=O)Cc3ccccc3)c2OC1CN(C)Cc1ccc2c(c1)OCO2 (configuration not stated) | . | . | . | - | . | .
CCC(C)OC(=O)n1ccc(C(=O)Nc2nccs2)n1 (configuration not stated) | - | - | 55 | - | - | 49
